Screens (PubChem)
In the library only some 12% were active in any assay of this set; here they are far more common.
CHOP inhibitor: CHOP inhibition in unfolded protein response; AID 2732; inhibition, % at 10 µM; CHO-K1 CHOP-promoter luciferase, tunicamycin-induced, 15-18 h; 220,000 tested, 3.8% active;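 active = compounds that reduced the stress-induced luciferase reporter signal by more than about 70% of percent inhibition, limit read from the data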;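 note: 0% = tunicamycin plus vehicle and 100% = wells without tunicamycin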
L major viab: inhibitors of Leishmania major promastigote growth; Leishmania major promastigotes, resazurin fluorescence viability; inhibition, % at 10 µM; 200,000 tested, 9% active; in the data active = inhibition above about 50%;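 note: promastigotes grown with compound for 44 hours at 28 °C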
Arbovirus anti: blocks arbovirus infection; 200,000 tested, 0.37% active; arbovirus infection cell-based antiviral screen; inhibition, % at 10 µM; AID 1251; in the data active = inhibition above about 30%
WT yeast gro inh: growth inhibition of WT yeast, mitochondrial fusion screen. mitochondrial fusion phenotypic screen, WT strain. inhibition, % at 10 µM. 190,000 tested, 2.1% active; in the data active = inhibition above about 58%; tested in S. cerevisiae
* = called active by the depositor; x = not tested or not shown.

SMILES	CHOP inhibitor	L major viab	Arbovirus anti	WT yeast gro inh
COCC(C)n1c(SCC(=O)c2cc(C)n(C)c2C)nc2ccccc2c1=O (centres undefined)	30.7	83.8*	2.1	-18.8
COc1ccc2cc(CN(Cc3ccco3)C(c3nnnn3C3CCCCC3)C(C)C)c(=O)[nH]c2c1 (centres undefined)	66.6	98.5*	-2.8	28.4
COc1ccc(S(=O)(=O)N2CCCCCC2)cc1	6.8	-3.9	-1.8	3.2
Nc1nc(Sc2ccc([N+](=O)[O-])cc2[N+](=O)[O-])n[nH]1	-7.9	x	x	x
COc1cc(NC2c3ccccc3C(=O)N2Cc2ccc3c(c2)OCO3)cc(OC)c1 (centres undefined)	25.9	x	x	x
O=C(O)C1=C(OCc2ccc(F)c(F)c2)C(=O)NCC1	20.3	-8.5	6.8	0.4
O=c1c2oc3ccccc3c2ncn1Cc1ccc(F)cc1	29.6	-4.6	-5.0	2.3
Cc1ccc(Cc2c(C)[nH]c(=S)[nH]c2=O)cc1	17.7	x	x	x
CCCCCC(=O)NN1C(=S)N(c2ccc(OC)cc2)C(=O)C1CC(=O)Nc1ccccc1 (centres undefined)	0.1	x	x	x
N#CCSc1nc2sc3c(c2c(=O)n1C1CCCCC1)CCCC3	-21.9	56.4*	2.9	9.3
Cc1ccccc1C(OCCN(C)C)c1ccccc1 (centres undefined)	10.4	3.3	1.7	9.2
Cc1ccc(CSC2=NCCN2S(=O)(=O)c2ccccc2)cc1	17.7	99.5*	14.1	34.1
Clc1ccc(-c2cn(-c3ccccc3)c3[n+]2CCS3)cc1	-9.6	69.8*	5.8	-6.4
Cc1ccccc1NC(=S)N(Cc1cccs1)C1CCCC1	26.6	20.0	9.4	12.9
O=c1[nH]c(-c2ccccc2)nnc1-c1ccccc1	-8.9	x	x	x
C/C(=N\Nc1nc2ccccc2[nH]1)c1ccc(N2CCOCC2)cc1	-44.2	100.4*	4.7	34.2
CCOc1cc(NC(=S)NCCCN2CCOCC2)c(OCC)cc1NC(=O)CC(C)C	12.8	2.4	-5.2	11.8
Cc1ccccc1Cn1c(=N)n(CC(=O)c2ccc([N+](=O)[O-])cc2)c2ccccc21	83.5*	99.9*	-10.3	16.0
CC(C)C(NC(=O)C12CC3CC(CC(C3)C1)C2)C(=O)NC1=NCCS1 (centres undefined)	30.0	35.4	11.3	65.6*
CCOC(=O)c1cnn(-c2ccccc2)c1-n1cccc1C(=O)C(=O)Nc1ccccc1	31.9	5.3	12.7	23.4
CC(=O)[C@H]1CC[C@H]2[C@@H]3C[C@H](C)C4=CC(=O)CC[C@]4(C)[C@H]3[C@@H](O)C[C@]12C	40.7	6.3	16.2	10.6
CCOC(=O)N1CCC(n2c(SCC(=O)NCCC3=CCCCC3)nc3ccccc3c2=O)CC1	64.4	70.3*	-19.3	18.8
Cc1cccc(N2CCN(Cc3nc(CC4CC4)no3)CC2)n1	-5.8	-3.1	0.4	-10.3
Cc1ccc(S(=O)(=O)N2CCOCC2)cc1NC(=O)COC(=O)c1cc(=O)c2ccccc2o1	-1.3	-2.0	14.1	16.5
OC(COCc1cccs1)CN1CCN(c2ccccn2)CC1 (centres undefined)	-15.8	-3.9	3.4	1.1
SMILES	CHOP inhibitor	L major viab	Arbovirus anti	WT yeast gro inh
Cc1ccc(O)c(C(=O)c2cnc3c(c2)c(-c2ccc(F)cc2)c(C#N)c(=O)n3C)c1	4.9	52.3*	4.0	29.9
Cc1cc(-c2csc(N)n2)c(C)n1CCc1ccccc1	80.8*	11.2	1.2	25.4
COC(=O)Cn1c(C)nc([N+](=O)[O-])c1Br	4.5	2.1	10.6	-12.0
c1coc(Cn2nnnc2CN2CCN(C3CCCC3)CC2)c1	22.2	74.0*	-4.4	5.1
O=c1c(Cl)c(N2CCN(c3ccc(F)cc3)CC2)cnn1C12CC3CC(CC(C3)C1)C2	22.9	62.5*	37.0*	56.4
COCCNC(=S)N(CCc1c(C)[nH]c2ccc(C)cc12)Cc1ccco1	38.1	19.8	-2.9	15.9
O=C(NC(=O)c1cccc(F)c1)OC[C@@H]1CCCN2CCCC[C@H]12	17.1	-3.3	6.1	6.7
Cc1cccc(Nc2nc(N)nc(CN3CCN(c4ccccc4F)CC3)n2)c1	x	18.3	x	x
CCOC1(OCC)N=C(N)C2(C#N)C(c3cccc(C)c3)C12C#N (centres undefined)	7.8	-2.0	4.9	3.1
CCOC(=O)/C(=C/c1c[nH]c2ccccc12)NC(C)=O	7.6	-5.0	5.3	14.7
COc1cc(C(=O)OCc2ccc(C)cc2)cc(NC(=O)c2cccs2)c1OC	-1.7	54.5*	-9.0	16.1
CC(=O)N(c1ccccc1)c1ccc([N+](=O)[O-])cc1[N+](=O)[O-]	18.9	0.7	-14.7	-11.6
COc1ccc(S(=O)(=O)n2nc(C)cc2C)c(C)c1C	68.5	50.1*	10.9	-2.2
NC(=O)c1cc(Br)cc2c3c([nH]c12)CCCC3	84.8*	27.0	-0.1	66.3*
Clc1ccc(-c2c[n+]3c(n2-c2ccccc2)SCC3)cc1	-2.3	97.3*	12.2	10.6
Cc1ccc(N=Nc2c(N)[nH]n3c(=O)cc(-c4ccccc4)nc23)cc1	75.4*	93.8*	-28.1	60.3*
Oc1ccc2ccccc2c1/C=N/c1nccs1	8.6	-4.2	16.3	15.5
Cn1c2ccccc2c2cc(C(=O)NNS(=O)(=O)c3ccc(F)cc3)sc21	51.9	6.8	-14.8	-1.8
COC(=O)c1c(NC(=S)NN2CCN(C)CC2)sc2c1CCC(C)C2 (centres undefined)	64.3	100.1*	-40.3	97.8
COc1cc(OC)c(-c2nn3c(C4CCCCC4)nnc3s2)cc1OC	37.6	56.5*	-35.0	54.0
